# The sample as a whole holds a higher share of hits than the screen did.
# G9a inh = G9a (human) methyltransferase inhibition; G9a H3K9 monomethylation, AlphaScreen, 2 h; Potency, µM (doses to about 102 µM), for the others: at the highest dose activity, negative = inhibition, hits mostly inhibitors; 350,000 tested, 8.8% active; AID 504332; also: % is scaled to controls: 0 for no effect and ±100 for the full control effect; nearly all actives have a fitted effect of over 75% in size
# Target sequence (Q96KQ7 913-1193 limits assumed): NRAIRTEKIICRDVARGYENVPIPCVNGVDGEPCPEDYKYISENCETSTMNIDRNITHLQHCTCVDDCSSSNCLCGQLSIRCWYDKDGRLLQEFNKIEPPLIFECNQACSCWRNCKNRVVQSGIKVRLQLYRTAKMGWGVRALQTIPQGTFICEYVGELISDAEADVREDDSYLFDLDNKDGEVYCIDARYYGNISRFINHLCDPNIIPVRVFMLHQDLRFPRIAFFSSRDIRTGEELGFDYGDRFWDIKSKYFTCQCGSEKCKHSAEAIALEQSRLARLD
#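 Methyltransferase reactions run at room temperature for 2 h (20 nM enzyme, 500 nM biotin-H3K9 peptide, 20 uM SAM) after a 15 min compound preincubation; product detected by AlphaScreen beads and anti-H3K9me1 antibody.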
# Glioma ERSR ind = ER stress response induction in glioma; U87-MG GRP78 promoter luciferase reporter, 16 h; Potency, µM, without a hit: at the top dose activation, actives largely listed as activators; 420,000 tested, 0.02% active; AID 602332; also: series mostly up to about 76 µM; % of control where 0% means no effect; nearly all actives have a fitted effect of over 35% in size
#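 Stably transfected U87-MG glioma cells carrying a GRP78-based luciferase sensor; 16 h compound incubation. Luminescence end-point read 10 min after Bright-Glo addition at room temperature.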
# Sfp inh = blocks B. subtilis Sfp PPTase activity. AID 1490. Biochemical Sfp PPTase activity, qHTS. Potency, µM, inactives show largest response in the series, negative = inhibition, hits mostly inhibitors. 310,000 tested, 3.5% active;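 also: the enzyme is Sfp with the accession as filed and its product quenches rhodamine fluorescence; 0% = enzyme reaction without inhibitor and -100% = no enzyme wells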
#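 Reaction rates are the 30-min fluorescence difference (ex 525, em 598 nm) in wells containing 15 nM Sfp, 5 uM rhodamine-CoA and 12.5 uM BHQ-2-YbbR at pH 7.6 with 10 mM MgCl2.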
# ALOX12 inh = inhibitors of human 12S-lipoxygenase ALOX12 | P18054 | purified 12hLO, xylenol orange hydroperoxide absorbance | Potency, µM (series often up to 108 µM), inactives show at the highest dose activity change, negative = inhibition, actives largely listed as inhibitors | 580,000 tested, 1.1% active; also: % is scaled to controls: 0 for no effect and ±100 for the full control effect
#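 Hydroperoxide product was detected by ferrous iron/xylenol orange as the 573 to 405 nm absorbance ratio. Arachidonic acid at 40 uM (final) was turned over for 30 min at room temperature by 150 nM human 12hLO, pH 7.0 Hepes buffer, after 15 min compound preincubation.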
# VDR inhibitor = vitamin D3 receptor (human) inhibition. P11473. VDR-SRC2-3 peptide fluorescence polarization, 2 h. Potency, µM, without a hit: max response, negative = inhibition, hits mostly inhibitors. 400,000 tested, 0.93% active. AID 504847; also: % is scaled to controls: 0 for no effect and ±100 for the full control effect
# Target sequence (P11473 whole entry, looked up): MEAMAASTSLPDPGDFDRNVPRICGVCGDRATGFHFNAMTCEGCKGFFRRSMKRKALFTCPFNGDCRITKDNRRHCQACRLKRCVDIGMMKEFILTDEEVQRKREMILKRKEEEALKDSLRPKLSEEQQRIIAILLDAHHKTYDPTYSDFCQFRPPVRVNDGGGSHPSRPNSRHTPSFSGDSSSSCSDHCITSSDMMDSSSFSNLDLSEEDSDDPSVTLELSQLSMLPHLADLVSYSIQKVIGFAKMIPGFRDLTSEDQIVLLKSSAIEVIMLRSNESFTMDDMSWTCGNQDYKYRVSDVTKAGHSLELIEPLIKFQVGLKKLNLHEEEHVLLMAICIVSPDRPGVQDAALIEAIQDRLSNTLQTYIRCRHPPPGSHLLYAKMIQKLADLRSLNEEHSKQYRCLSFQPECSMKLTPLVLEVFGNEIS
#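 Fluorescence polarization assay measuring small-molecule disruption of VDR binding to the coregulator peptide SRC2-3. Compounds were pin-transferred (23 nl) into the reagent mix and incubated 2 h at room temperature before reading.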
# Active calls of the source: *; ? = inconclusive; . = no result shown; ! = not confirmed by another sample; [ ] = dose if it differs, or a comment. Calls follow the shape of the dose curve; as a rule, active = well fitted curve in the direction sought with a large enough effect; inconclusive = small, poorly fitted or top-dose-only effect, or another doubt; inactive = no such curve, though single readings can be large; an effect the other way counts as inactive or inconclusive. Potency is read from the fitted curve at half-maximal effect.
SMILES,G9a inh,Glioma ERSR ind,Sfp inh,ALOX12 inh,VDR inhibitor
O=C(O)c1cccc(-c2ccc(/C=c3/sc4nc5ccccc5n4c3=O)o2)c1,7.9µM*,-1%,?,0%,-6%
Cc1cc2oc(C(=O)NCC(c3cccs3)N3CCOCC3)cc(=O)c2cc1Cl (stereo unspecified),.,.,.,-4%,.
COc1cc(OC)cc(C(=O)NC(=S)NCCc2ccccc2)c1,?,-4%,27%,?,18%
O=C(CSc1nc2c([nH]c3ccccc32)c(=O)n1-c1ccccc1)NCC1CCCO1 (stereo unspecified),4%,4%,6%,-2%,7%
COc1cc(/C=C(/C#N)c2nc3ccccc3[nH]2)cc(OC)c1,.,.,.,12%,.
CC(=O)N1CCN(C(=O)c2cc(C3CC3)nc3ccccc23)CC1,.,.,.,19%,.
CCCCn1nnnc1C1(C)CCC(=O)N1c1ccc(N2CCOCC2)cc1 (stereo unspecified),.,.,.,-1%,.
Cc1ccc2c(c1)sc[n+]2Cc1ccccc1,?,4%,25µM*,?,25µM*
CCCCCCCCCCCCCCCC(=O)NCC(COP(=O)([O-])OCC[N+](C)(C)C)OCC (stereo unspecified),16%[12.7 µM],-6%,.,.,4%
Nc1nc2c(ncn2-c2ccccc2)c(=O)[nH]1,.,0%,.,9%,-11%
CCN(CCCNC(=O)c1ccc(N2CCCC2=O)cc1)c1cccc(C)c1,28µM*,-1%,8%,0%,4%
COc1cccc(C2=NOC(C(=O)Nc3ccc4c(c3)OCO4)C2)c1OC (stereo unspecified),45µM*,-1%,0%,10%,-17%
CCN(CC)c1cc(CCC(=O)NCc2ccccc2OC)ccn1,.,.,.,74%,.
CCOC(=O)c1c(NC(=O)COc2cccc(C)c2C)sc2c1CCCCC2,11µM*,0%,.,-18%,?
CN(C)C(=O)C(Sc1nncn1-c1ccccc1F)c1ccccc1 (stereo unspecified),.,.,.,-33%,.
CC(C)C[C@@H]1N[C@H](C(=O)NCCN(C)C)Cc2c[nH]c3cccc1c23,.,.,.,73%[176 µM],.
CCOC(=O)C1=C(O)CSC1=Nc1ccccc1,-2%[59 µM],3%,4%,5%,-10%
COc1ccccc1OCC(=O)Nc1cc(-c2ccc(Cl)cc2)no1,.,.,.,-2%,.
COc1cc(OC)cc(C(=O)N2CCC(C(=O)O)CC2)c1,.,.,.,-27%,.
Oc1ccc(-c2nc(-c3ccc(Cl)cc3)cs2)cc1,.,.,.,14µM*,.
O=C(/C=C/c1ccc2c(c1)OCCO2)c1ccccc1,56%,14%,-20%,70%,50µM*
O=C(COC(=O)C12CC3CC(CC(Cl)(C3)C1)C2)Nc1ccc(Cl)cc1[N+](=O)[O-],.,.,.,7%,.
Cc1ccc2c(c1)sc1nc(=O)n(-c3ccccc3)c(=O)n12,28%,4%,-15%,0%,5%
O=c1cc(CN2CCN(c3cccc(Cl)c3)CC2)c2cc(Cl)c(O)cc2o1,.,.,.,-27%,.
COc1ccc(C(=O)NCc2n[nH]c(=S)n2-c2ccccc2)cc1OC,?,0%,56µM*,-21%,-21%
SMILES,G9a inh,Glioma ERSR ind,Sfp inh,ALOX12 inh,VDR inhibitor
CC(C)C[C@@H](C=O)NC(=O)[C@H](CC(C)C)NC(=O)[C@H](CC(C)C)NC(=O)OCc1ccccc1,8.9µM*,-8%,-9%,-4%,?
CN(C)S(=O)(=O)c1cccc(NC(=O)COC(=O)/C=C/c2ccco2)c1,?,1%,-19%,-18%,?
CCSc1ccc2nnc(-c3cccs3)n2n1,?,-6%,5%,?,-7%
CSc1ccc(-c2nc3c(C)cccn3c2Nc2ccc3c(c2)OCCO3)cc1,7.1µM*,5%,.,1.4µM*,1%
Cc1ccc(-c2csc(Nc3ccc(S(N)(=O)=O)cc3)n2)o1,4.5µM*,4%,10µM*,?,-15%
CC1CCN(CCOCCOc2ccc(Br)cc2Cl)CC1,8.9µM*,-4%,7%,?,3%
O=C(NCCN1CCCC1)c1ccc2c(c1)N(Cc1ccc(F)cc1)C(=O)c1ccccc1S2=O (stereo unspecified),40µM*,-3%,0%,42%,8%
COc1ccc(N2CCN(C(CNS(=O)(=O)c3cccs3)c3cccnc3)CC2)cc1 (stereo unspecified),89µM*,-15%,10%,.,3%
CCn1cc(C(=O)NCc2ccco2)c(=O)c2cc(F)c(N3CCN(C(=O)c4ccco4)CC3)cc21,14µM*,-4%,?,36%,5%
COc1ccccc1N1CCN(CC[C@H]2CN(C(=O)Nc3ccc(C(F)(F)F)cc3)CC[C@H]2CC(=O)O)CC1,.,.,.,18%,.
CC1CCCCN1CC(=O)NC(c1ccccc1)c1ccccc1 (stereo unspecified),.,-4%,79µM*,-191%,-17%
O=C(OCc1ccc(F)cc1)c1cccc(S(=O)(=O)N2CCCCC2)c1,.,.,.,1%,.
Clc1cccc(-c2sc(Nc3ccccc3)n[n+]2-c2ccccc2)c1Cl,.,-3%,50µM*,?,-22%
Cc1ccc(-c2cc(-c3ccc(C)c(C)c3)n(-c3ccc(C)c(C)c3)n2)cc1C,.,.,.,34%,.
Cn1c(=O)c2cc(S(=O)(=O)NC(C(=O)NCc3cccnc3)c3ccccc3)ccc2n(C)c1=O (stereo unspecified),-5%,-3%,33%,9%,-3%
Cc1ccc(-c2nc(N)sc2-c2ccc(C)cc2)cc1,50µM*,-8%,18%,?,6%
CNC(=O)c1cc(-c2ccc(OC)c(OC)c2)cc2c1OCCN2Cc1cccnc1,.,.,.,-1%[176 µM],.
Cc1ccc(/C(O)=C2\C(=O)C(=O)N(Cc3cccnc3)C2c2ccccc2[N+](=O)[O-])cc1 (stereo unspecified),56µM*,1%,?,-19%,-14%
O=C1CCCCCCCCCCCCCCO1,.,.,.,3%[176 µM],.
CN(CCOc1ccccc1)C(=O)c1ccc(N2CCCC2)c([N+](=O)[O-])c1,50µM*,-2%,-20%,2%,-6%
Cc1ccc2oc(-c3ccc(NC(=O)c4ccccc4F)cc3)nc2c1,.,.,.,-2%,.
CCOC(=O)C1=C(C)N(CC(C)C)C(=O)/C1=C\c1ccc(OCC(=O)Nc2ccccc2)cc1,50µM*,-3%,8%,15%,6%
O=C(NCCc1ccccc1)c1cnc2ccccc2n1,25%,-4%,3%,-13%,6%
COCCN1CCCCC(CC(=O)Nc2cc(C)c(Cl)cc2OC)C1=O (stereo unspecified),.,.,.,15%,.
Cc1ccc(S(=O)(=O)n2cccc2/C=C/[N+](=O)[O-])cc1,.,-13%,.,35µM*,.
SMILES,G9a inh,Glioma ERSR ind,Sfp inh,ALOX12 inh,VDR inhibitor
COc1ccc(S(=O)(=O)N2Cc3ccccc3CC2C(=O)O)cc1 (stereo unspecified),?,-1%,-16%,?,-4%
Cc1oc(-c2ccc(C(=O)N3CCN(C)CC3)cc2)nc1CN1CCc2ccccc21,.,.,.,-3%,.
Clc1ccc(SCNc2ccccc2Cl)cc1,31%,-4%,45µM*,?,?
CC(=O)c1ccc(NC(=O)CSc2ccc(-c3ccco3)nn2)cc1,?,-3%,40µM*,92%,-3%
O=C(CSc1nnc(-c2ccccc2)c2ccccc12)NCC1CCCO1 (stereo unspecified),-12%,.,-29%,.,.
CCOc1cccc(C(=O)N(Cc2ccc(F)cc2)c2ccccn2)c1,.,.,.,-2%,.
COc1ccc(CNc2ncnc3c2CN(c2ccc(Cl)cc2)C(=O)N(C)C3)cc1,.,.,.,-12%,.
Cc1ccc(-c2nc(S(=O)(=O)c3ccc(C)cc3)c(N3CCCCC3)o2)cc1,16µM*,-2%,.,?,-1%
